NS1 function inh: inhibitors of influenza NS1 protein function; AID 2326; Potency, µM (top dose mostly 46.1 µM), inactives show at the top dose activity, positive = more growth; 0.4% of 270,000 active; calls by dose curve; also: actives are rising curves; nearly all actives have a fitted effect of over 50% in size
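Compounds were scored for reversing the slow growth caused by influenza A NS1 in S. cerevisiae, measured by optical density at 600 nm. Assay medium contained 2% galactose at pH 6.0; NS1-free yeast of the same strain were the positive control.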
Sm TGR inh: inhibitors of Schistosoma mansoni thioredoxin glutathione reductase. purified TGR, DTNB reduction, TNB absorbance 405 nm. Potency, µM (doses to about 114 µM), inactives show top-dose activity change, negative = inhibition, usual class: inhibitors. 3% of 360,000 active. AID 485364; also: % is scaled to controls: 0 for no effect and ±100 for the full control effect; nearly all actives have a fitted effect of over 60% in size
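First, TGR (20 nM dispensed) and NADPH were mixed with compound. Second, a 15 min room-temperature incubation followed. Third, further NADPH and then DTNB were added to start the reaction. Finally, TNB absorbance was monitored kinetically.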
Pf growth 48h: P. falciparum growth inhibition at 48 hours (one generation); P. falciparum luciferase growth in erythrocytes, 48 h; Potency, µM (doses to about 28.7 µM), for the others: at the top dose activity change, negative = inhibition, most hits filed as inhibitors; 5.9% of 310,000 active; AID 504832; also: % is scaled to controls: 0 for no effect and ±100 for the full control effect
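Luciferase-expressing parasites in RBCs, 2% Hct / 0.1% parasitemia final; RPMI 1640 + 0.5% Albumax; 37 C, 5% CO2, one generation; luminescence read-out, lower signal = inhibition.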
AMA1 RON2 block: AMA1-RON2 (P. falciparum) interaction inhibition; AlphaScreen AMA1-biotinylated RON2 peptide binding; Potency, µM (top dose mostly 58.2 µM), for inactives: at the top dose activity change, negative = inhibition, most hits filed as inhibitors; 0.2% of 360,000 active; AID 720542;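 also: 0% = vehicle wells and -100% = peptide control; nearly all actives have a fitted effect of over 45% in size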
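AMA1 (3D7) with his tag at 25 nM final met compounds first, then biotinylated RON2 peptide at 25 nM; detection used donor plus acceptor beads, 10 µg/mL apiece, read by AlphaScreen after 30 min at room temperature.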
Pf growth 96h: inhibits malaria parasite growth, 96 h; P. falciparum luciferase reporter growth, 96 h; 6.9% of 320,000 active; Potency, µM (titrated, usually from 28.7 µM), for the others: at the top dose activity change, negative = inhibition, actives largely listed as inhibitors; also: % is scaled to controls: 0 for no effect and ±100 for the full control effect
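Two parasite generations (96 h, 37 C, 5% CO2) of compound exposure in infected erythrocytes (0.05% parasitemia, 2% hematocrit). Luciferase-reporter P. falciparum; decreased luminescence indicates inhibited growth, aimed at apicoplast-acting delayed death.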
Numbers without * were called inactive; ! = not confirmed by another sample; [ ] = another dose, or the depositor's remark. Compounds with a hit are over-represented: about 11% of the library has one in this group of screens. Unless noted, calls follow the shape of the dose curve; as a rule, active = well fitted curve in the direction sought with a large enough effect; inconclusive = small, poorly fitted or top-dose-only effect, or another doubt; inactive = no such curve, though single readings can be large; an effect the other way counts as inactive or inconclusive. Potency is read from the fitted curve at half-maximal effect.

For CCCCCC(=O)N1C[C@H](O)[C@@H](n2cc(COC(=O)c3ccccc3)nn2)C[C@@H]1c1ccc(OC)cc1 the results were AMA1 RON2 block -1%.
`COc1ccc(/C=N/NC(=O)c2ccc(C)cc2)cc1CN1CCN(c2ccc(F)cc2)CC1` gave NS1 function inh 3%, Sm TGR inh 17%, Pf growth 48h 14%, AMA1 RON2 block -1% and Pf growth 96h -13%.
COc1cc(/C=C(\C#N)c2ccccn2)ccc1OCc1ccc(Cl)cc1 was read as NS1 function inh -4%, Sm TGR inh -1%, Pf growth 48h 6.6µM*, AMA1 RON2 block -23% and Pf growth 96h 5.2µM*.
For O=C(COc1ccccc1[N+](=O)[O-])Nc1cccc(C(=O)Nc2ccccc2C(=O)O)c1 the results were NS1 function inh 20%, Sm TGR inh -10%, Pf growth 48h -15%, AMA1 RON2 block -13% and Pf growth 96h 1%.
For COc1ccc(NS(=O)(=O)c2cc(NC(=O)c3cccc(OCc4c(C)noc4C)c3)ccc2OC)cc1 the results were NS1 function inh inconclusive, Sm TGR inh 0%, Pf growth 48h 9.3µM*, AMA1 RON2 block 7% and Pf growth 96h 6.6µM*.
For CCOc1ccccc1CNC(=O)C1CCN(S(=O)(=O)c2ccc3[nH]c(=O)ccc3c2)CC1 the results were Sm TGR inh 8%.
For Cc1ccc(CNC(=O)CCCCn2c(=O)c3ccccc3n(Cc3c(C)cc(C)cc3C)c2=O)cc1 the results were Sm TGR inh 6%.
Screening CCOc1ccc(CCNC(=O)COC(=O)/C=C/c2ccc(C)o2)cc1OCC returned NS1 function inh -3%, Sm TGR inh 50µM*, Pf growth 48h 13µM*, AMA1 RON2 block -4% and Pf growth 96h 5.2µM*.
Screening O=C(Nc1ccc2ccccc2c1)NC1CCS(=O)(=O)C1 (stereo unspecified) returned NS1 function inh 2%, Sm TGR inh 47%, Pf growth 48h 50%, AMA1 RON2 block -2% and Pf growth 96h 5%.
CCOc1ccc2nc(SC3CC(=O)N(c4ccc(OC)cc4)C3=O)sc2c1 (stereo unspecified) was read as NS1 function inh -22%, Sm TGR inh -31%, Pf growth 48h 72%, AMA1 RON2 block 38% and Pf growth 96h 17%.
C=CCN1CC[C@]23c4c5ccc(O)c4O[C@H]2C(=O)CC[C@@]3(O)[C@H]1C5 was read as NS1 function inh -2%, Sm TGR inh 45µM*!, Pf growth 48h 1%, AMA1 RON2 block -1% and Pf growth 96h 12%.
Screening COc1ccc(CNC(=O)C2CCN(S(=O)(=O)c3ccc4c(c3)CC(C)N4C(C)=O)CC2)cc1 (stereo unspecified) returned NS1 function inh -7%, Sm TGR inh -9%, Pf growth 48h inconclusive, AMA1 RON2 block -1% and Pf growth 96h 12µM*.
Screening COc1ccc(S(=O)(=O)NNC(=O)c2ccc(-n3c(C)ccc3C)cc2)cc1 returned NS1 function inh 0%, Sm TGR inh 10µM*, Pf growth 48h inconclusive, AMA1 RON2 block 0% and Pf growth 96h inconclusive.
For CCCC1=[N+](CC(=O)c2ccccc2)CCn2cccc21 the results were NS1 function inh 9%, Sm TGR inh -6%, Pf growth 48h 0%, AMA1 RON2 block -4% and Pf growth 96h -4%.
`COc1ccc(Cc2c(-c3ccccc3)nc3ccc(Br)cn23)c(C)c1` gave AMA1 RON2 block -11%.
Screening COC(=O)c1cc(S(=O)(=O)NCCc2cccc(C)c2)cn1C returned NS1 function inh 4%, Sm TGR inh -22%, Pf growth 48h 23%, AMA1 RON2 block 9% and Pf growth 96h 19%.
COc1ccc(OC)c(N(CC(=O)N2CCC(C)CC2)S(=O)(=O)c2ccc(OC)c(OC)c2)c1 was read as NS1 function inh 2%, Sm TGR inh 5%, Pf growth 48h inconclusive, AMA1 RON2 block 4% and Pf growth 96h 2.6µM*.
For c1ccc(CCNc2ncnc3scc(C4COc5ccccc5O4)c23)cc1 (stereo unspecified) the results were NS1 function inh 9%, Sm TGR inh 5%, AMA1 RON2 block inconclusive and Pf growth 96h 15µM*.
Cc1ccc(SC(C)C(=O)Nc2ccccc2-c2ccccc2)cc1 (stereo unspecified) was read as NS1 function inh -12%, Sm TGR inh 9%, Pf growth 48h -18%, AMA1 RON2 block -1% and Pf growth 96h 13µM*.
Screening Cc1nn(C)c(Oc2ccccc2)c1CCNC(=O)CCl returned NS1 function inh 2%, Sm TGR inh inconclusive, Pf growth 48h inconclusive, AMA1 RON2 block -1% and Pf growth 96h 10µM*.
Screening COc1ccc(C(c2nnnn2C(C)(C)C)N2CCN(C)CC2)cc1OC (stereo unspecified) returned NS1 function inh 2%, Sm TGR inh -64%, Pf growth 48h 20%, AMA1 RON2 block 16% and Pf growth 96h 1%.
Cc1ccc(S(=O)(=O)N2[C@@H](c3cccc(C)c3)C(C(=O)O)=C[C@H]2CC2CCCC2)cc1 was read as AMA1 RON2 block 12%.
`CC(=O)Nc1c2c(nn1-c1ccccc1C)CS(=O)C2` (stereo unspecified) gave NS1 function inh -6%, Sm TGR inh 50µM*, Pf growth 48h 14%, AMA1 RON2 block -1% and Pf growth 96h 22%.
COc1ccc(NC(=O)C2(C)CCN2CC2CCCCC2)cc1OC (stereo unspecified) was read as AMA1 RON2 block -4%.
For Cc1ccc(C(=O)COC(=O)C2C3C=CC(C3)C2C(=O)OCC(=O)c2ccc(C)c(C)c2)cc1C (stereo unspecified) the results were NS1 function inh 8%, Sm TGR inh 8%, Pf growth 48h inconclusive, AMA1 RON2 block -12% and Pf growth 96h 1.2µM*.
For CCc1nc2c(sc3nc4c(cc32)COC(C)(C)C4)c(=O)n1Cc1ccco1 the results were NS1 function inh -13%, Sm TGR inh inconclusive, Pf growth 48h inconclusive and AMA1 RON2 block -9%.
For COc1cccc(-c2nnc(SC(C(=O)c3c[nH]c4ccccc34)c3ccccc3)n2C)c1 (stereo unspecified) the results were NS1 function inh 3%, Sm TGR inh -11%, Pf growth 48h 13µM*, AMA1 RON2 block -2% and Pf growth 96h 13µM*.
Screening Cc1cccc(Nc2ncnc3onc(-c4cccc(Cl)c4)c23)c1C returned NS1 function inh -52%, Sm TGR inh -13%, Pf growth 48h inconclusive, AMA1 RON2 block 16% and Pf growth 96h 9.3µM*.
Screening CCCCn1c2c(c(=N)c3ccccc31)CCC2 returned NS1 function inh -8%, Sm TGR inh 6%, Pf growth 48h 0.41µM*, AMA1 RON2 block -24% and Pf growth 96h inconclusive.
Screening Cc1ccc(Nc2nc(-c3sc(NC(=O)c4ccc([N+](=O)[O-])cc4)nc3C)cs2)cc1 returned NS1 function inh -2%, Sm TGR inh -19%, Pf growth 48h 9.3µM* and Pf growth 96h 2.6µM*.

Screens: PubChem, National Center for Advancing Translational Sciences (NCATS)
